# Among all 2,300 compounds or so, fewer than 10 were called active. Not all results are given here. Values without a mark were called inactive.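 How the source made its calls: active means yellow fluorescent protein signal ratio exceeding the buffer control mean by over 5 SD of those controls; inactive means the rest.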
# Assay: nonspecific effects on YFP-HEK293 ionomycin response – cell-based, parental YFP-HEK293, YFP quench, counter-screen for TMEM16A inhibitor project (AID 652233);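 further: ratio is mean of duplicate wells from kinetic YFP trace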
# Settings: parental YFP-HEK293, iodide YFP quench, at 10 µM
row,Structure (SMILES),YFP ratio F(max-min)/F0
1,Cc1nc2ccccc2cc1OCc1ccc(F)cc1,-0.66
2,CCCCNC(=O)CSc1nc2n[nH]c(C)c2c(=N)n1-c1cccc(Cl)c1C,-0.786
3,c1ccc(-c2nnc(SCc3nc4ccccc4[nH]3)o2)cc1,-1.02
4,COc1ccc(OCC(=O)NCCc2ccc(S(N)(=O)=O)cc2)cc1,-0.874
5,COc1ccc(S(=O)(=O)NCCCCOc2ccc(Cl)cc2)cc1,-1.14
6,O=C(CNCCC1=CCCCC1)Nc1ccccc1N1CCCCCC1,-1.09
7,CN(c1cccc(NC(=O)c2ccc(CN3CCc4ccccc4C3)cc2)c1)S(C)(=O)=O,-0.916
8,Cc1ccc(-n2ncc3c(N4CCN(c5ccc(F)cc5)CC4)ncnc32)c(C)c1,-0.733
9,CCCCCc1ccc(-c2ccc(C(=O)O)cc2)nc1,-0.857
10,O=C(Nc1cccc(S(=O)(=O)Nc2ccc(Cl)cc2)c1)c1ccc2c(c1)OCCO2,-1.08
11,S=C(NCc1ccc(Cl)cc1)NC12CC3CC(CC(C3)C1)C2,-1.22
12,Cc1nc(C)c(-c2csc(NCCc3ccccc3)n2)s1,-0.901
13,Cc1cc(C)cc(NS(=O)(=O)c2ccc(Oc3ncc(C(F)(F)F)cc3Cl)cc2)c1,-0.961
14,N#Cc1nc(COc2ccc(-c3ccccc3)cc2)oc1NCc1cccnc1,-0.991
15,Cn1c(=O)n(C)c2cc(S(=O)(=O)N3CCCc4ccccc43)ccc21,-1.35
16,COc1ccc(CNc2nnnn2C)cc1,-0.894
17,O=C1c2ccccc2C(Nc2ccc3c(c2)OCCO3)N1Cc1ccco1 (centres undefined),-0.965
18,O=C(COC(=O)CCc1c[nH]c(=O)[nH]1)Nc1ccccc1Cl,-0.772
19,N#CC1=C(SCc2ccccc2)NC(=O)C(C#N)C12CCCC2 (centres undefined),-0.894
20,O=C(COc1ccccc1)NCc1ccc2c(c1)OCO2,-1.01

row,Structure (SMILES),YFP ratio F(max-min)/F0
1,S=C(NCc1cccs1)Nc1ccc(Cl)cc1,-1.2
2,Cc1ccc(C)c(N2CCN(S(=O)(=O)c3ccc4c(c3)oc(=O)n4C)CC2)c1,-1.24
3,Cc1cc(C=O)c(C)n1-c1ccc(NC2CCCCC2)c([N+](=O)[O-])c1,-0.94
4,CC(=O)c1c(C)[nH]c(C(=O)COC(=O)c2cccc(S(=O)(=O)N(C)c3ccccc3)c2)c1C,-1.08
5,O=C(Nc1nc(-c2ccc3c(c2)OCO3)cs1)c1ccncc1,-0.891
6,CC(NC(=O)c1ccco1)C(=O)Nc1nc(-c2ccccn2)cs1 (centres undefined),-1.13
7,Cc1ccc(N2C(=O)S/C(=C/c3cn(C)c4ccccc34)C2=O)cc1,-0.76
8,COc1ccc(CN(C)C(=O)CC(c2ccccc2)c2ccccc2)cc1,-1.04
9,CCOC(=O)N1CCN(C(=O)c2ccc3c(c2)N(Cc2ccc(C)cc2)CCS3)CC1,-1.18
10,Cc1noc(C)c1COC(=O)c1cc2ccccc2cc1O,-0.996
11,COc1ccc2[nH]cc(/C=C(/C#N)S(=O)(=O)c3ccccc3)c2c1,-1.14
12,O=C(N/N=C/c1cc(Cl)cc([N+](=O)[O-])c1O)C(O)(c1ccccc1)c1ccccc1,-0.984
13,Cc1ccc2c(c1)N(S(=O)(=O)c1cc(-c3cc(C)no3)ccc1C)CCO2,-0.714
14,COc1ccc(CCC(=O)c2ccc(OC)cc2)cc1,-1.35
15,Cc1ccc(-c2noc(CSc3nnnn3-c3ccccc3)n2)cc1,-0.963
16,CC(C)(C)C(=O)/C(C#N)=C/c1ccc(O)cc1,-1.08
17,COC(=O)c1ccc(COC(=O)c2c(C)nn(Cc3ccccc3Cl)c2Cl)o1,-1.29
18,CC1=NN(c2cccc(Cl)c2)C(=O)C12CC(C)=C(C)CS2 (centres undefined),-1.3
19,CCOC(=O)c1cccc(NC(=O)CCn2nnc3ccccc32)c1,-1.02
20,C=C(C)Cn1c(C)cc(C)c(S(=O)(=O)c2ccccc2C)c1=O,-0.995

row,Structure (SMILES),YFP ratio F(max-min)/F0
1,Cc1nc2c(C(=O)NCc3ccc4c(c3)OCO4)c[nH]n2c(=O)c1Cc1ccccc1F,-1.21
2,COC(=O)c1ccc(NC(=O)c2ccccc2NS(=O)(=O)c2ccccc2)cc1,-0.979
3,O=C(NC(=S)Nc1ccccc1C(=O)O)c1ccc(-c2ccc(Br)cc2)o1,-1.06
4,CN1c2ccc(C=O)c3c(C=O)ccc(c23)N(C)C1(C)C,-1
5,Cc1ccccc1-n1nnnc1SCCCC(=O)c1ccc(F)cc1,-1.2
6,Cc1ccc(F)cc1NC(=O)Cc1nn(C)c(=O)c2ccccc12,-1.06
7,CC(C)CNC(=S)NNC(=O)c1nn(C)cc1Cl,-0.979
8,Cc1ccc(-n2[nH]c(C)c(/C=N/N3C(=O)c4cccc5cccc(c45)C3=O)c2=O)cc1,-0.991
9,Cc1nc(SCC(=O)N2CCc3ccccc3C2)c2c(C)c(C)sc2n1,-1.07
10,CSc1nsc(NC(=O)Nc2ccccc2)n1,-0.839
11,CCOC(=O)N1CC=C2C(C#N)=C(N)C(C#N)(C#N)[C@H](c3cccs3)[C@H]2C1,-1.01
12,CCC(=O)Nc1ccc2nc(C)n(Cc3ccccc3Cl)c(=O)c2c1,-1.04
13,Cc1cccc(N=Nc2c(O)[nH]c3ccc(F)cc23)c1,-0.957
14,COc1cccc(CNS(=O)(=O)c2ccc3c(c2)CC(C)N3C(=O)C2CCC2)c1 (centres undefined),-1.01
15,C=CCn1c(SCC(=O)Nc2nc3ccccc3s2)nnc1-c1ccccc1O,-1.05
16,Fc1ccc(CSc2nnc(-c3cc4c(s3)-c3ccccc3CC4)o2)cc1,-0.984
17,O=C(CSCc1ccc(Cl)cc1)N1CCN(Cc2ccc3c(c2)OCO3)CC1,-1.19
18,CSc1cccc(NC(=S)N(C(C)C)C(C)c2ccccn2)c1 (centres undefined),-0.907
19,CCCCn1ccnc1C(=O)c1cccc(S(=O)(=O)N2c3ccccc3CC2C)c1 (centres undefined),-1.39
